Bioassay records as filed in PubChem.
A selection: hits, their analogues and other compounds. The true share with any hit is near 6.8%.
C diff growth: blocks growth of Clostridium difficile; Clostridium difficile clinical isolate growth, OD600, 24 h; stronger effect = lower value; growth activity, negative = inhibition, % at 16 µg/mL (by protocol); hit rate 0.25% among 86,000; AID 1259249;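 active means mean growth activity at or below -80% and every replicate also at or below -80%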;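 further: 0% = DMSO wells and -100% = levofloxacin 16 µg/mL wells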
Pf Dd2 growth: inhibitors of Plasmodium falciparum Dd2 growth | P. falciparum Dd2 growth, SYBR Green, 72 h; stronger effect = lower value | activity change, % at 10 µM | hit rate 2.3% among 94,000 | AID 1159554; in the data active means activity change below about -80%
Tcruzi prolif: T. cruzi proliferation inhibition | T. cruzi beta-gal in NIH3T3, GalScreen luminescence, 90 h | hit rate 5.9% among 77,000 | inhibition, % at 8.34 µM;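 active means mean inhibition above about 93%, with at least 55% of replicates each passing it, limit read from the data, passing the limit was not always enough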
* = called active by the depositor; / = no result shown; ! = not confirmed by another sample.

SMILES	C diff growth	Pf Dd2 growth	Tcruzi prolif
C[C@H]1CN([C@@H](C)CO)C(=O)CCCn2cc(nn2)CO[C@@H]1CN(C)C(=O)Nc1ccc(N2CCCCC2)cc1	0	-89*!	-18
C[C@@H]1CCCCO[C@H](CN(C)CC2CC2)[C@H](C)CN([C@H](C)CO)C(=O)c2cc(NC(=O)Nc3ccc(C(F)(F)F)cc3)ccc2O1	6	-82*	91
Cc1ccccc1-c1cnc2c(c1)C(=O)N([C@@H](C)CO)C[C@H](C)[C@@H](CN(C)CC1CCCCC1)O2	/	-45	59
CO[C@@H]1CN(C)C(=O)c2ccc(NC(=O)Nc3cccc(Cl)c3)cc2OC[C@@H](C)NC[C@H]1C	/	-84*	-92
C[C@H]1CCCCO[C@H](CN(C)Cc2ccccc2)[C@@H](C)CN([C@@H](C)CO)C(=O)c2cc(NC(=O)Nc3ccc(F)cc3)ccc2O1	5	-72	75
Cc1ccc(S(=O)(=O)N(C)C[C@H]2Oc3ccc(NC(=O)CCN4CCOCC4)cc3C(=O)N([C@@H](C)CO)C[C@@H]2C)cc1	-8	-26	8
O=C(C[C@H]1CC[C@H]2[C@@H](COC[C@@H](O)CN2C(=O)Nc2cc(Cl)cc(Cl)c2)O1)N1CCOCC1	-15	/	0
N#Cc1ccc(-c2ccc([C@@H]3[C@H]4CN(C(=O)Cc5ccccc5)CC(=O)N4[C@H]3CO)cc2)cc1	2	-9	/
COc1ccc(C#Cc2ccc3c(c2)[C@H]2[C@H](CCN2Cc2ccncc2)[C@H](CO)N3)cc1	47	-94*	/
C[C@@H]1CN([C@@H](C)CO)C(=O)c2cc(NS(=O)(=O)c3ccc(Cl)cc3)ccc2O[C@H]1CN(C)Cc1ccccc1	-2	17	28
O=C(c1ccccc1F)N1CC(=O)N2[C@H](C1)[C@@H](c1ccc(-c3cccnc3)cc1)[C@@H]2CO	-3	-87*	/
COc1cccc(-c2ccc3c(c2)O[C@H](CN(C)C(=O)C2CC2)[C@H](C)CN([C@H](C)CO)S3(=O)=O)c1	/	7	80
C[C@@H]1CCCCO[C@@H](CN(C)C(=O)c2ccncc2)[C@H](C)CN([C@H](C)CO)C(=O)c2cc(NS(=O)(=O)c3cn(C)cn3)ccc2O1	13	34	-6
Cc1ccc(S(=O)(=O)N(C)C[C@H]2Oc3ccc(NC(=O)CCCCCC(=O)Nc4ccccc4N)cc3CC(=O)N([C@H](C)CO)C[C@H]2C)cc1	-3	-67	47
CN1c2ccc(-c3cccc(C#N)c3)cc2[C@H]2[C@H](CCN2S(=O)(=O)c2cccc(F)c2)[C@H]1CO	3	-5	25
C[C@@H]1CCCCO[C@@H](CN(C)Cc2ccc(C(=O)Nc3ccccc3N)cc2)[C@@H](C)CN([C@H](C)CO)C(=O)c2cc(NC(=O)c3ccccc3)ccc2O1	-1	-84*	/
O=C(C1CCCC1)N1CC2(C1)[C@@H](c1ccccc1)[C@@H](CO)N2CC1CC1	1	0	/
C[C@@H]1CN([C@H](C)CO)C(=O)c2cc(NC(=O)c3ccccc3)ccc2O[C@@H](C)CCCCO[C@@H]1CN(C)S(=O)(=O)c1ccccc1	/	-72	24
C[C@H]1CN([C@@H](C)CO)S(=O)(=O)c2ccc(-c3cncnc3)cc2O[C@@H]1CN(C)C(=O)C1CC1	-3	0	-31
COc1ccc(C#Cc2ccc([C@@H]3[C@@H](CO)N4CCCCN(Cc5ccccc5F)C[C@H]34)cc2)cc1	-97*	-80	-29
C[C@@H]1CCCCO[C@@H](CN(C)Cc2ccc(C(=O)Nc3ccccc3N)cc2)[C@@H](C)CN([C@H](C)CO)C(=O)c2cc(NC(=O)c3ccncc3)ccc2O1	5	-85*	/
C/C=C/c1ccc([C@H]2[C@H]3CN(S(=O)(=O)c4cccc(C)c4)CCCCN3[C@H]2CO)cc1	36	-33	86
C[C@@H]1CN([C@@H](C)CO)C(=O)c2ccccc2-c2ccccc2CO[C@@H]1CN(C)Cc1ccccc1C(F)(F)F	19	-59	/
C[C@H]1CN([C@@H](C)CO)C(=O)Cc2cc(NC(=O)Nc3ccc(C(F)(F)F)cc3)ccc2O[C@H]1CN(C)Cc1ccc(C(=O)Nc2ccccc2N)cc1	1	-35	80
C[C@@H]1CN([C@@H](C)CO)S(=O)(=O)c2ccc(-c3ccc(C(=O)N(C)C)cc3)cc2O[C@@H]1CN(C)C(=O)C1CCC1	3	-34	-53
SMILES	C diff growth	Pf Dd2 growth	Tcruzi prolif
C[C@@H]1CN([C@@H](C)CO)C(=O)c2cccc(NS(=O)(=O)c3ccc(F)cc3)c2O[C@H]1CN(C)CC1CC1	8	27	-13
CC(C)CC#Cc1ccc([C@@H]2[C@H](CO)N3CCCCN(C(=O)Nc4ccccc4)C[C@@H]23)cc1	-98*	-21	59
O=C(C[C@@H]1C[C@H]2c3cc(NC(=O)CC4CC4)ccc3O[C@H]2[C@H](CO)O1)NCc1ccncc1	0	24	14
Cc1noc(C)c1S(=O)(=O)N(C)C[C@H]1OCCCC[C@@H](C)Oc2ccc(NC(=O)C3CCCCC3)cc2C(=O)N([C@@H](C)CO)C[C@@H]1C	9	-82*	59
COc1ccc2c3c(n(C)c2c1)[C@H](CO)N(C(=O)Nc1ccc(F)cc1)CC31CCN(S(=O)(=O)c2cccc(F)c2)CC1	-3	-88*	/
COc1ccccc1-c1ccc2c(c1)O[C@H](CN(C)C(C)=O)[C@@H](C)CN([C@@H](C)CO)S2(=O)=O	1	0	/
COc1cccc(CN(C)C[C@H]2OCc3ccccc3-c3c(n(C)c4ccccc34)C(=O)N([C@@H](C)CO)C[C@H]2C)c1	27	-87*	/
Cn1cnc(S(=O)(=O)N2CCCCN3[C@H](CO)[C@@H](c4ccc(-c5cccc(F)c5)cc4)[C@H]3C2)c1	-12	19	40
CCS(=O)(=O)N1[C@H](C#N)[C@@H](c2ccc(-c3cccc(F)c3)cc2)[C@@H]1CO	16	24	5
COc1ccc(S(=O)(=O)Nc2ccc3c(c2)C(=O)N([C@@H](C)CO)C[C@H](C)[C@@H](CN(C)S(=O)(=O)c2ccccc2)OCCCC[C@@H](C)O3)cc1	-3	-88*	/
C[C@H]1CN([C@@H](C)CO)S(=O)(=O)c2ccc(C#CC3CCCCC3)cc2O[C@H]1CN(C)C(=O)Cc1ccncc1	/	-18	42
COc1ccc2c3c([nH]c2c1)[C@@H](CO)N(C(=O)CN(C)C)CC31CN(Cc2ccccc2)C1	2	-55	/
N#C[C@@H]1[C@@H](c2ccc(C#CC3CCCCC3)cc2)[C@H](CO)N1C(=O)Nc1ccc(F)cc1	0	-86*	/
COc1ccc2c3c([nH]c2c1)[C@@H](CO)N(Cc1ccccc1F)CC31CCN(C)CC1	5	-77	/
O=C(c1cccnc1)N1CC(=O)N2[C@H](C1)[C@H](c1ccc(-c3ccc(F)cc3)cc1)[C@@H]2CO	2	-24	/
COc1ccc(-c2ccc3c(c2)O[C@@H](CN(C)CC2CC2)[C@@H](C)CN([C@@H](C)CO)S3(=O)=O)cc1	0	-72	58
COc1ccccc1C#Cc1ccc2c(c1)[C@H]1[C@H](CCN1S(=O)(=O)c1ccccc1)[C@H](CO)N2	-2	-67	89
CC=Cc1ccc2n(c1=O)C[C@@H]1[C@@H](CO)[C@H](C(=O)NCCCN(C)C)[C@H]2N1C(=O)c1ccccc1 (mixture of isomers)	-3	17	/
CN(C)C(=O)[C@H]1[C@H](CO)[C@H]2Cn3c(cccc3=O)[C@H]2N1C(=O)NC1CCCC1	3	20	/
CN1CCN(C(=O)C[C@H]2CC[C@@H]3[C@H](COC[C@H](O)CN3C(=O)C3CC3)O2)CC1	1	5	6
C[C@@H]1CN([C@H](C)CO)C(=O)c2c(c3ccccc3n2C)-c2ccccc2CO[C@@H]1CN(C)Cc1cccc(F)c1	33	-88*	/
COCC(=O)N(C)C[C@@H]1Oc2ncc(C#Cc3ccc(OC)cc3)cc2C(=O)N([C@H](C)CO)C[C@H]1C	-1	26	-15
CO[C@H]1CN(C)C(=O)c2cc(NC(=O)NC3CCCC3)ccc2OC[C@H](C)N(CC2CC2)C[C@@H]1C	14	42	/
O=C(C[C@H]1CC[C@H](NC(=O)Cc2ccccn2)[C@H](CO)O1)NCCc1ccncc1	/	17	21
